The results in this text go back to PubChem BioAssay.

The source made the active and inactive calls. Unless noted, how the calls were made is not given here.

Experiment [1] is described as follows: compounds binding Alexa647 anti-His antibody – biochemical, small-molecule microarray, 635 nm fluorescence, artefact control for SMM control protein annotation, primary screen (AID 1128).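 Further: score merges feature fluorescence with signal-to-noise for each printed compound spot.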 The following applies: higher = more signal.
In experiment [2] the test system is Human papillomavirus type 1a E7 protein (residues 1-88). The experiment is described as follows: HPV1a E7 small-molecule binders, primary screen, biochemical, small-molecule microarray, residues 1-88, 635 nm (AID 1129). As to conditions: small-molecule microarray binding, fluorescence 635 nm; higher = more signal.
Experiment [3] has as its target Focal adhesion kinase 1 (Homo sapiens) (UniProt Q05397). The experiment is described as follows: PTK2 protein binding on printed compound slides – biochemical, small-molecule microarray, 635/667 nm fluorescence, BSA, DTT, primary screen (AID 1130).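 Further: composite of spot emission at 667 nm and signal to noise over triplicate slides.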 As to conditions: 635 nm fluorescence, higher = more signal.
The test system of experiment [4] is Fibrinogen (Alexa647-labelled). The experiment is described as follows: Alexa647-fibrinogen binding to printed small molecules – biochemical, small-molecule microarray, 635/667 nm fluorescence, artefact control for SMM control-protein annotation, profiling panel (AID 1131).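 Further: z-score merges 667 nm fluorescence with per-spot signal-to-noise over triplicate slides.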 The following applies: fibrinogen-A647 binding fluorescence, higher = more signal.
Experiment [5] has as its target Follistatin (Homo sapiens) (UniProt P19883). Nature of the experiment: FST protein binding to printed compounds – biochemical, small-molecule microarray, 635/667 nm fluorescence, primary screen (AID 1132). The following applies: 635 nm fluorescence, higher = more signal.
In experiment [6] the target is Fibroblast growth factor 2 (Homo sapiens) (UniProt P09038). The experiment is described as follows: basic fibroblast growth factor binding to printed compounds – biochemical, small-molecule microarray, 635/667 nm fluorescence, primary screen (AID 1133). The following applies: FGF2, fluorescence 635/667, higher = more signal.
Experiment [7] can be described thus: JC-1 mitochondrial potential readout, lung cancer cells – cell-based, A549, JC-1 fluorescence, basal, 24 h, 100 nL, profiling panel (AID 1138).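 Further: A549 lung adenocarcinoma cells under basal conditions with no added stimulus; test concentration not given here.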 The following applies: higher = more signal.
Experiment [8] deals with Lefty1. Nature of the experiment: Lefty1 protein binding to printed compounds – biochemical, small-molecule microarray, 635/667 nm fluorescence, primary screen (AID 1139). The following applies: fluorescence 635/667, higher = more signal.
In experiment [9] the test system is wheat germ agglutinin (Triticum aestivum), Alexa647-labelled. The experiment is described as follows: Alexa647-WGA lectin binding to printed small molecules – biochemical, small-molecule microarray, 635/667 nm fluorescence, artefact control for SMM control-protein annotation, profiling panel (AID 1140).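 Further: score merges 667 nm feature emission with signal to noise over triplicate slides.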 As to conditions: WGA-A647 binding, 635 nm fluorescence, higher = more signal.

The target of experiment [10] is Luciferin 4-monooxygenase (Photinus pyralis) (UniProt P08659). Nature of the experiment: inhibition of purified Photinus pyralis luciferase – biochemical, luminescence, purified enzyme, 2006 set, primary screen (AID 1141).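 Further: cell-free assay with purified firefly luciferase at 100 ng per well in PBS; test concentration not given here.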 The following applies: purified firefly luciferase, SteadyGlo luminescence, 30 min; higher = more signal, called active from +8 up or from −8 down.

The test system of experiment [11] is Wnt5a (protein binding on small-molecule microarray). Nature of the experiment: small molecules binding Wnt5a protein – biophysical, small-molecule microarray, 635/667 nm fluorescence, primary screen (AID 1142).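 Further: fluorescence read at 667 nm with signal to noise per printed feature.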 As to conditions: 635 nm fluorescence, higher = more signal.
Experiment [12] can be described thus: ATP-based viability of Huh7 replicon cells – cell-based, CellTiter-Glo luminescence, basal, 48 h, cytotoxicity control for HCV replication inhibitor project, primary screen (AID 1143).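 Further: Huh7 hepatoma cells carrying a hepatitis C replication reporter with no stimulus; test concentration not given here.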 As to conditions: higher = more signal, called active from +8 up or from −8 down.
Experiment [13] can be described thus: Pseudomonas biofilm growth suppression – PAO1 strain, BacTiter-Glo luminescence, LB-PBS, primary screen (AID 1144). As to conditions: P. aeruginosa PAO1 biofilm, 12 h, higher = more signal.
A short description of experiment [14]: basal CRE-LacZ reporter activity in PC12 – cell-based, unstimulated, primary screen (AID 1145). The following applies: no forskolin, luminescence, 4.5 h, higher = more signal, called active from +8 up or from −8 down.
Experiment [15] is described as follows: forskolin-driven CRE-LacZ activity in PC12 – cell-based, CRE-LacZ reporter, forskolin-stimulated, primary screen (AID 1146).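 Further: PC12 cells with 6xCRE LacZ reporter stimulated by forskolin 10 µM; beta-galactosidase reporter signal reflecting CREB driven transcription.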 As to conditions: luminescence, 4.5 h, higher = more signal, called active from +8 up or from −8 down.
Experiment [16] addresses Streptavidin (Streptomyces avidinii) (UniProt P22629). Nature of the experiment: compounds binding control protein streptavidin – biophysical, small-molecule microarray, 635/667 nm fluorescence, artefact control for SMM compound annotation, primary screen (AID 1147).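 Further: signal reflects streptavidin binding to arrayed compounds as a control protein.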 The following applies: higher = more signal.
Experiment [17] can be described thus: probe aInhba binding on compound microarray – biochemical, small-molecule microarray, 635/667 nm fluorescence, primary screen (AID 1148).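 Further: score merges 667nm spot fluorescence with signal-to-noise for antibody binding to printed compounds.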 As to conditions: higher = more signal.
Experiment [18] addresses Torsin-1A (Homo sapiens) (UniProt O14656). Nature of the experiment: TOR1A wild-type binding on microarray – cell lysate, small-molecule microarray, lysate, 635/667 nm, primary screen (AID 1149). The following applies: COS7 hTOR1A-WT lysate, 635 nm fluorescence, higher = more signal.
For experiment [19] the target is unchanged. The experiment is described as follows: torsin A mutant lysate binding on microarrays – cell lysate, small-molecule microarray, COS7 lysate, 635/667 nm fluorescence, primary screen (AID 1150).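 Further: score pools 667 nm emission and signal to noise measuring lysate protein binding.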 The following applies: COS7 hTOR1A mutant lysate, 635 nm fluorescence, higher = more signal.
Experiment [20] relates to Sonic hedgehog protein (Shh). Nature of the experiment: Sonic hedgehog microarray binding compounds – biochemical, small-molecule microarray, 635/667 nm fluorescence, primary screen (AID 1151).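 Further: Shh protein binding to compounds spotted on small-molecule microarray slides; score combines spot fluorescence intensity with signal-to-noise across triplicate slides.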 As to conditions: 635 nm fluorescence, higher = more signal.

Sequence of Streptavidin (Streptomyces avidinii) (P22629 whole entry, looked up): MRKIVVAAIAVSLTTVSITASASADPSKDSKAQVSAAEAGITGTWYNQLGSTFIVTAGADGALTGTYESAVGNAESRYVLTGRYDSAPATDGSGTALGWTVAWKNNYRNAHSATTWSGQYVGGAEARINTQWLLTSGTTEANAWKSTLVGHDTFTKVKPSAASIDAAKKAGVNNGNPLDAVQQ
Sequence of Luciferin 4-monooxygenase (Photinus pyralis) (P08659 whole entry, looked up): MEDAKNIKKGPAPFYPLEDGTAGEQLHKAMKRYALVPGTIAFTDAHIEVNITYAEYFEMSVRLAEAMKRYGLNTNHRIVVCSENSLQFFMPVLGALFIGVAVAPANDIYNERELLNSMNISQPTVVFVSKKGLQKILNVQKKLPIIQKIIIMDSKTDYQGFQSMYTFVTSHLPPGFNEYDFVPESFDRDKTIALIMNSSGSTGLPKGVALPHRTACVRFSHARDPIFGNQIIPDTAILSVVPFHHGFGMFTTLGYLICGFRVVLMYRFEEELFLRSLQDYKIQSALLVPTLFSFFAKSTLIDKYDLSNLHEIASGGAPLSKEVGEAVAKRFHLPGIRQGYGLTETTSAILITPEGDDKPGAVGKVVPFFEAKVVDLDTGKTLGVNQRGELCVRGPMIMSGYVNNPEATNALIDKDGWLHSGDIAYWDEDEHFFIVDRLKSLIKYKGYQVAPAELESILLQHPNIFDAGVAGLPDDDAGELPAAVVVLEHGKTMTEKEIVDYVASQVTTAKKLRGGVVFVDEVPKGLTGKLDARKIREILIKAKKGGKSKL
Sequence of Focal adhesion kinase 1 (Homo sapiens) (Q05397 whole entry, looked up): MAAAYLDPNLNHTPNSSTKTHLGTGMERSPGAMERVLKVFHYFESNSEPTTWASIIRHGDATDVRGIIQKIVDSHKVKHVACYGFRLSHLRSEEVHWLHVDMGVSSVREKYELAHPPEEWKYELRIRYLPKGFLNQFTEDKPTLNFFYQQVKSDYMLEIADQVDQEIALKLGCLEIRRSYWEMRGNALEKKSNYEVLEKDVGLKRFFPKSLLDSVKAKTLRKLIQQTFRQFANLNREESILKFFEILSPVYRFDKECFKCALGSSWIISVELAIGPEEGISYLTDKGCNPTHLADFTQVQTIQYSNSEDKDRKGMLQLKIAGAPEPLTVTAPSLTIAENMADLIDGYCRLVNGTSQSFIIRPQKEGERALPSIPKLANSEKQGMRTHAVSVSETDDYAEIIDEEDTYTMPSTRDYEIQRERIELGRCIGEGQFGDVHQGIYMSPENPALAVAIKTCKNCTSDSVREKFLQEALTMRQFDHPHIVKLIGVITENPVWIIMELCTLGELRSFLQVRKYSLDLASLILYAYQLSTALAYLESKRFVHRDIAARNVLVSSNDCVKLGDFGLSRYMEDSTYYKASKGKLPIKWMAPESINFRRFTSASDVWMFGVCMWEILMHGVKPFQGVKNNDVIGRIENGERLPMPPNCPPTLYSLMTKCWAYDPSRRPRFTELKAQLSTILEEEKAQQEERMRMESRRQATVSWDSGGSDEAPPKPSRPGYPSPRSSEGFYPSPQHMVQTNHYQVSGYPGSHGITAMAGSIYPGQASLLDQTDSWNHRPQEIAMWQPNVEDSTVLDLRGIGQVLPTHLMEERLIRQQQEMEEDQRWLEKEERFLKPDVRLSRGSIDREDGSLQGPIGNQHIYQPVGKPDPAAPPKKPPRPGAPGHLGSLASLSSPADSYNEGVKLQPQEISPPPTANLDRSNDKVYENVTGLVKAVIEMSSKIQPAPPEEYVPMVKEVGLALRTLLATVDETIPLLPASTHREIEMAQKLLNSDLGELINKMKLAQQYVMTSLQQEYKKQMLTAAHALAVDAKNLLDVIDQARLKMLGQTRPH
Sequence of Torsin-1A (Homo sapiens) (O14656 whole entry, looked up): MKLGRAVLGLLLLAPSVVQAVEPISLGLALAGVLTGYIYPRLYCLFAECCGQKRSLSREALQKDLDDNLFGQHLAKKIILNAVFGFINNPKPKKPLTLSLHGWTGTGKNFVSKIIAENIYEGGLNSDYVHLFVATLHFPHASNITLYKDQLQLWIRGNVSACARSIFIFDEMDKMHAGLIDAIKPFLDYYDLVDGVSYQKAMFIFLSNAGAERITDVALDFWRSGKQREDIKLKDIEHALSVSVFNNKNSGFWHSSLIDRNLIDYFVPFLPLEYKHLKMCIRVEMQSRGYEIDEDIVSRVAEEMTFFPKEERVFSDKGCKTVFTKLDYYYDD
Sequence of Fibroblast growth factor 2 (Homo sapiens) (P09038 whole entry, looked up): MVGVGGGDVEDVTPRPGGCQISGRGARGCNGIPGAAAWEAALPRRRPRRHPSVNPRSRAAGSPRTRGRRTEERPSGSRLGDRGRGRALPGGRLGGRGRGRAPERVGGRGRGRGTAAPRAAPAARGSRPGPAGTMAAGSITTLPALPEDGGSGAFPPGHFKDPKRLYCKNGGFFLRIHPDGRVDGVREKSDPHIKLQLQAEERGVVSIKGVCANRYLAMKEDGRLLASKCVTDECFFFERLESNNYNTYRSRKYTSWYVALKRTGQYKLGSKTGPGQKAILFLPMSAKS
Sequence of Follistatin (Homo sapiens) (P19883 whole entry, looked up): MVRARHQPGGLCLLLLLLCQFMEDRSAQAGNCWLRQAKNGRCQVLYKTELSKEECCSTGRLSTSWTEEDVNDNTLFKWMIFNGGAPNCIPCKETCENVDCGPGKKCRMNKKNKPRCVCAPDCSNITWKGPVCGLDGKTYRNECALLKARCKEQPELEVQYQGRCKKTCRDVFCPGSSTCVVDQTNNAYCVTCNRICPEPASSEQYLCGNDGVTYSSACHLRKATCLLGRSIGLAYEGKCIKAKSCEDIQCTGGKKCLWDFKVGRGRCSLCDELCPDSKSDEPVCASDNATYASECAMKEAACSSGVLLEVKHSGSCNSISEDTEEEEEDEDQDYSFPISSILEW

For the compound `C=CCC(OC(C)=O)[C@@H]1[C@@H](N(Cc2cccc3ccccc23)C(=O)c2cccc3ccccc23)c2cc(OCCCO)ccc2N1C(=O)Cc1ccc2ccccc2c1` (stereo not given in full), the composite z-score in experiment [1] is 0.866; in [2], -0.0855; in [3] it was 0.119; in experiment [4] it was -0.438; in experiment [5], 0.832; in [6], 0.448. The composite z-score in experiment [8] was 0.093; in experiment [9] it was 0.457; in experiment [11] it was -0.0137; in [16], -0.166; in experiment [17] it was 0.0497; in experiment [18], -1.07. Moreover, the values for the composite z-score in experiment [19] and in experiment [20] were -0.736 and 0.882, respectively. For the same compound, the z-score in experiment [7] was 0.169; in experiment [10], 1.06 (inactive); in experiment [12], -1.61 (inactive); in experiment [13], 0.576 (inactive); in [14] it was -0.36 (inactive); in [15] it was 0.272 (inactive).
On to `Cc1ccccc1C(O)C1C=CC2C(=O)N(c3ccccc3)C(=O)C2N1Nc1ccccc1F` (stereo not given), for which the composite z-score in [1] was found to be 2.08; in [2], 1.22; in experiment [3], 0.622; in experiment [4], 1.06; in [5], 1.01; in experiment [6] it was 0.624. Besides, the composite z-score was -0.245 in experiment [8]; 1.15 in [9]; 0.0624 in [11]; 1.14 in [16]; 0.0569 in experiment [17]; 0.575 in experiment [18]. In addition, the composite z-score in experiment [19] was 1.25; in [20] it was -0.255. Further, the z-score in experiment [7] is -0.932; in experiment [10], -0.782 (inactive); in experiment [12] it was 0.198 (inactive); in experiment [13], -0.626 (inactive); in [14] it was -1.09 (inactive); in [15] it was -0.283 (inactive).
As to `COc1ccc(CCNC(=O)[C@@]2(Sc3ccc(C)cc3)CC(=O)N(Cc3cc(C(F)(F)F)cc(C(F)(F)F)c3)[C@@H]2c2ccc(CO)cc2)cc1`, the composite z-score was -0.588 in experiment [1]; -1.49 in [2]; -0.545 in [3]; -1.07 in [4]; -1.83 in experiment [5]; -2.57 in experiment [6]. The composite z-score was -1.25 in experiment [8]; 0.0191 in experiment [9]; -0.668 in experiment [11]; -0.959 in experiment [16]; -0.127 in [17]; -1.43 in experiment [18]. Besides, the composite z-score in [19] is -1.53; in experiment [20] it was -2.14. In addition, the z-score in experiment [7] is -0.138; in [10] it was -0.877 (inactive); in [12], 0.305 (inactive); in experiment [13], 0.731 (inactive); in experiment [14], 0.495 (inactive); in experiment [15] it was 0.84 (inactive).
With `COC(=O)[C@H](Cc1ccc(O)cc1)N1CC2=CCCC=C[C@@H]2[C@H]1[C@H](O)Cc1ccccc1`, the composite z-score is 0.0409 in experiment [1]; -0.24 in [2]; -0.0148 in experiment [3]; 0.92 in [4]; 0.359 in experiment [5]; 0.348 in experiment [6]. Further, the composite z-score is 0.58 in [8]; 0.216 in [9]; 0.0799 in experiment [11]; -0.53 in experiment [16]; 0.0108 in experiment [17]; -0.246 in experiment [18]. Further, the composite z-score was -0.0258 in experiment [19] and 0.33 in [20]. The z-score was -0.934 in [7]; -1.63 (inactive) in experiment [10]; -0.567 (inactive) in experiment [12]; -1.21 (inactive) in experiment [13]; 2.13 (inactive) in experiment [14]; 1.24 (inactive) in experiment [15].
Consider `CC(C)C[C@@H]1NC(=O)[C@H]2C[C@@H](C(=O)NCCCCCNC(=O)CS)[C@@H](c3ccc(O)cc3)N2C1=O`, for which the composite z-score in [1] is 2.05; in [2], 1.24; in experiment [3], 1.19; in experiment [4] it was 0.201; in experiment [5] it was 1.33; in experiment [6], 1.62. For the same compound, the composite z-score in experiment [8] was 0.497; in [9], 0.408; in experiment [11], 0.702; in experiment [16], 0.413; in experiment [17] it was -0.116; in [18] it was 0.6. The composite z-score is 0.997 in experiment [19] and 1.35 in experiment [20]. In addition, the z-score is -1.22 in experiment [7]; -1.76 (inactive) in experiment [10]; -0.153 (inactive) in experiment [12]; -0.215 (inactive) in [13]; 0.135 (inactive) in [14]; -0.908 (inactive) in [15].
